The list is not random: actives were taken first. Their share in the collection is about 19%.
HT1080-NT tox: kills 2HG-producing HT-1080-NT fibrosarcoma cells; HT-1080-NT fibrosarcoma viability, CellTiter-Glo ATP luminescence, 48 h; Potency, µM (highest dose often 46.1 µM), for the others: at the highest dose activity, negative = less viability, actives largely listed as cytotoxic; 1.6% of 360,000 active; AID 686970;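 note: NT is the 2HG producing partner of a matched IDH1 knockdown line; potency is the fitted concentration of half-maximal effect; 0% = DMSO-treated cells and -100% = media-only wells without cells; nearly all actives have a fitted effect of over 55% in size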
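A 48-hour cytotoxicity screen used HT-1080-NT cells plated 2 hours before compound delivery. ATP-based CellTiter-Glo luminescence measured viability, normalized to DMSO and no-cell controls.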
ELG1 repair inh: ELG1-dependent DNA repair inhibition | HEK293T ELG1-luciferase reporter, luminescence, 16 h; DNA damage induced by 5-fluorouridine | Potency, µM (titrated, usually from 46.1 µM), inactives show top-dose activity change, negative = inhibition, most hits filed as inhibitors | 2.3% of 330,000 active | AID 504467; note: potency is the fitted concentration of half-maximal effect; nearly all actives have a fitted effect of over 55% in size
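Luminescence from the luciferase reporter, measured 30 min after ONE-Glo reagent at room temperature, was the read-out. Beforehand, 2,000 cells per well were exposed for 16 hr at 37 °C to 5-fluorouridine together with compound or vehicle.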
DT40 TDP1 CPT: DT40-hTDP1 cell growth loss with CPT | 12% of 420,000 active | Potency, µM (doses to about 46.2 µM), for inactives: top-dose activity change, negative = growth inhibition, hits mostly inhibitors | chicken DT40 Tdp1-/-;hTDP1 cells + 20 nM CPT, ATP luminescence, 48 h; note: potency is the fitted concentration of half-maximal effect; nearly all actives have a fitted effect of over 55% in size
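Chicken DT40 Tdp1-/- cells complemented with human TDP1, 400 cells/well, exposed to compounds plus 20 nM camptothecin for at least 48 h at 37 C; viability read as ATP content by CellTiter-Glo luminescence.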
TDP1 cell noCPT: qHTS for Inhibitors of human tyrosyl-DNA phosphodiesterase 1 (TDP1): qHTS in cells in absence of CPT. DT40 Tdp1-/- hTDP1 cells, no CPT, ATP luminescence, 48 h. Potency, µM (top dose mostly 46.2 µM), inactives show top-dose activity change, negative = growth inhibition, usual class: inhibitors. 15% of 420,000 active; note: potency is the fitted concentration of half-maximal effect; nearly all actives have a fitted effect of over 55% in size
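Camptothecin absent (DMSO only). Human TDP1-complemented DT40 knockout cells, 400 cells/well, 37 °C for minimum 48 hr; ATP measured via CellTiter-Glo, 30 min dark incubation, luminescence.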
HT1080 IDH1KD tx: kills HT-1080 cells with IDH1 knockdown; HT-1080 IDH1 knockdown viability, ATP luminescence, 48 h; Potency, µM (highest dose often 46.1 µM), for inactives: top-dose activity, negative = toxicity, hits mostly cytotoxic; 2% of 360,000 active; AID 686971;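 note: potency is the fitted concentration of half-maximal effect; 0% = DMSO wells and -100% = cell-free medium wells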
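HT-1080-IDH1KD cells (IDH1 knocked down), 750/well in RPMI with 5% FBS, treated with compound 48 h at 37 degrees C. Viability by CellTiter-Glo luminescence, normalised to DMSO and no-cell wells; concentration-response curves classed.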
IL-1B inflam inh: blocks inflammasome-driven IL-1 beta release; THP-1 LPS/ATP IL-1B secretion, AlphaLISA, 16 h; stronger effect = lower value; activity change, % at 57.5 µM; 4.7% of 360,000 active; AID 743279; in the data active = activity change below about -50%; inconclusive = mostly about -30% to -49%
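THP-1 cells pretreated 1 hr with compounds (up to 57.5 uM final), then stimulated with LPS (250 ng/mL final) plus ATP (1.25 mM final); secreted IL-1B measured by AlphaLISA after 16 hr, decreased signal indicating inhibition.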
An asterisk follows results filed as active; ? = inconclusive; . = no result given; [ ] = dose if it differs, or a comment. Unless noted, calls come from the whole dose curve; as a rule, active = well fitted curve in the direction sought with a large enough effect; inconclusive = small, poorly fitted or top-dose-only effect, or another doubt; inactive = no such curve, though single readings can be large; an effect the other way counts as inactive or inconclusive. Unless noted, % is set by controls: 0 for no effect and ±100 for the full control effect.

SMILES | HT1080-NT tox | ELG1 repair inh | DT40 TDP1 CPT | TDP1 cell noCPT | HT1080 IDH1KD tx | IL-1B inflam inh
COc1ccc(S(=O)(=O)NNC(=O)c2cc3ccccc3o2)cc1 | -0.8% | -6.6% | -3.9% | -0.9% | 15.7% | 5.5
N#CC1=C(N)N(c2ccccc2)C(c2ccccc2)C1(C#N)C#N (stereo not drawn) | -17.5% | 13.3% | 16.4µM* | 14.6µM* | ? | -9.1
Clc1ccccc1OCCNc1nc(NCC2CC2)nc2ccsc12 | ? | . | 16.4µM* | 8.2µM* | 18.4µM* | -15.9
COc1ccc(C(=O)/C=C/c2ccsc2)cc1CSCC(=O)O | -7.7% | 1.7% | 9.2µM* | 11.6µM* | -2.3% | -68.6*
Cc1csc(SCC(=O)NC(C)c2ccccc2)n1 (stereo not drawn) | 4.5% | 3.6% | 5.8% | -2.8% | 6.5% | 26.9
CCOc1ccc(N(C)S(=O)(=O)c2ccc3[nH]cc(C(=O)NCC(OC)OC)c(=O)c3c2)cc1 | -2.2% | -12.8% | ? | 25.9µM* | 0.0% | 5.1
Cc1[nH]n(-c2ccc(Cl)cc2)c(=O)c1/C=N/c1nnc(-c2ccccc2)s1 | -21.8% | ? | ? | 16.4µM* | -24.6% | 26.4
CCn1nc(C(=O)NCC(c2cccs2)N2CCOCC2)c2ccccc2c1=O (stereo not drawn) | -2.8% | -2.1% | 14.6µM* | 20.6µM* | -3.4% | 36.7
CCc1nc(SCC(=O)Nc2cccc(C(F)(F)F)c2)c2c(=O)n(C)c(=O)n(C)c2n1 | 1.9% | ? | ? | 9.2µM* | -2.0% | 39.4
COc1cccc(NC(=O)COc2ccc(C(=O)N3CCN(C)CC3)cc2)c1 | -20.5% | 6.8% | 2.1% | -16.5% | -16.6% | 28.6
O=C1c2oc3ccccc3c(=O)c2C(c2ccc(O)cc2)N1Cc1ccc2c(c1)OCO2 (stereo not drawn) | . | . | -0.1% | -20.6% | . | .
O=S(=O)(/C=C/c1cccc(Br)c1)N1CCOCC1 | 6.1% | 24.0% | -20.0% | 21.4% | 7.4% | -17.9
Clc1ccc(CSc2nc(NCCc3ccccc3)c3ccccc3n2)cc1 | . | . | 9.2µM* | 6.51µM* | . | .
C/C(=N\NC(=O)c1cccc(N/N=C(\C)c2ccncc2)c1)c1ccncc1 | -1.1% | ? | 20.6µM* | ? | -1.1% | -27.8
Cc1ccc(NC(=O)c2ccc(CNS(=O)(=O)c3ccc4c(c3)C(C)(C)C(=O)N4C)cc2)cc1F | . | . | 16.4µM* | 14.6µM* | . | .
C=CC[C@H](CC(=O)NCCO)C(=O)NC[C@@H](OC(=O)[C@@H](CC=C)Cc1ccc(F)cc1)c1ccccc1 | -7.1% | -8.9% | ? | ? | -0.1% | -21.0
COc1ccc(-c2ccc(SCC(=O)Nc3cccc(C(C)=O)c3)nn2)cc1OC | 0.0% | ? | 13µM* | 18.4µM* | -19.4% | -86.1*
COC(=O)Cc1nnc(SCC(=O)Nc2ccccc2)c2ccccc12 | 5.4% | 2.8% | 18.4µM* | 23.1µM* | -5.1% | -62.7*
CCOC(=O)c1cccc(NS(=O)(=O)c2ccc(-c3cnc(C4CC4)o3)cc2)c1 | . | . | 2.31µM* | 2.59µM* | . | .
Cc1ccc(CN2CC(N3CC=CC3)CS2(=O)=O)cc1 (stereo not drawn) | 17.8% | . | ? | -18.7% | 0.5% | -9.2
O=C(Nc1cccc(F)c1)c1cc(S(=O)(=O)N2CCC(C(=O)O)CC2)ccc1F | -0.4% | -0.4% | -2.7% | 0.0% | 13.9% | -6.4
COc1ccc(OCC(=O)OCc2cc(=O)n3nc(C4CCCCC4)sc3n2)cc1 | . | . | 2.3% | 3.8% | . | .
CC(=O)Nc1ccc(NC(=O)CCC(=O)c2ccc(C)cc2)cc1 | . | . | -10.5% | 7.2% | . | .

Assay outcomes: PubChem, National Center for Advancing Translational Sciences (NCATS)
